Potency, outcome and activity change, negative = inhibition data for 14 molecules are collected here from PubChem BioAssay (NCATS).

Results filed as inconclusive are left out. Unmarked numbers belong to inactive results. Calls of active or inactive are those of the source. Unless noted, calls come from the whole dose curve; as a rule, active = well fitted curve in the direction sought with a large enough effect; inconclusive = small, poorly fitted or top-dose-only effect, or another doubt; inactive = no such curve, though single readings can be large; an effect the other way counts as inactive or inconclusive. Positions of bridges follow the written chain, without caps; N, C: chain ends. Non-standard residues stand in square brackets, D forms with d. Residues, ends and D or L forms follow the SMILES beside them. ξ: configuration not given here. *: point of attachment. ξDab(CH2SO3H) = NC(CCNCS(=O)(=O)O)C(=O)O; Octanoyl(6-Me) = CCC(C)CCCCC(=O)*; Dab = NCC[CH](N)C(=O)O

In one experiment the target is Furin (Homo sapiens) (UniProt P09958). Nature of the experiment: Furin counterscreen qHTS for Zika virus inhibitors (AID 1347149).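 For activity change, negative = inhibition: purified recombinant full-length human furin enzyme at 5 nM; fluorescence gain from furin cutting a BOC-RVRR-AMC peptide substrate over 15 min; top concentration of the series differs between compounds; plate controls were no-inhibitor control for no effect and no-enzyme control for full effect.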 Note: nearly all actives have a fitted effect of over 70% in size. Note: potency is the fitted concentration of half-maximal effect. A digest of the protocol:
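Counterscreen measures cleavage of 2 microM BOC-RVRR-AMC, below its ~15 microM Km, by 5 nM full-length human furin at pH 7.0 after a 15-min compound preincubation. Inhibition derives from the 15-min fluorescence increase at 37C.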
(In general: The purpose of a counterscreen is to sort out artefacts and off-target activity.)

Experiment [1] in a line: ZIKV-mCherry secondary qHTS for Zika virus inhibitors (AID 1347158). Note: top concentration of the series differs between compounds. A digest of the protocol:
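Read-out is percent infection: mCherry-positive Vero cells (nuclear-proximal intensity >450 RFU, 3 SD above negative controls) counted by high-content imaging of Hoechst-stained, PFA-fixed wells after 48-72 h with ZIKV-mCherry at MOI 1 and compound.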

The nature of experiment [2]: Tertiary RLuc qRT-PCR qHTS assay for Zika virus inhibitors (AID 1347169). Note: top concentration of the series differs between compounds; % is set by controls: 0 for no effect and ±100 for the full control effect; nearly all actives have a fitted effect of over 55% in size. A digest of the protocol:
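Vero cells (1,000/well) infected with recombinant ZIKV-RLuc (Cambodian) at MOI 1-2 after compound addition, 48-72 hrs at 37 degrees C. Live-cell Renilla luciferase substrate added; luminescence read after 1-1.5 hrs.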

The nature of experiment [3]: Confirmatory screen NINDS Rhodamine qHTS for Zika virus inhibitors (AID 1347161). Note: potency is the fitted concentration of half-maximal effect; nearly all actives have a fitted effect of over 60% in size. A digest of the protocol: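 Percent inhibition, normalized to uninhibited and enzyme-free controls, is fitted to a 4-parameter Hill equation. Fluorescence change comes from a 15-min cleavage of 1.5 microM bis-peptide Rhodamine110 substrate by 25 nM linked NS2B-NS3 at room temperature.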
(In general: Quantitative high-throughput screening tests each substance at several concentrations.)

Experiment [4] concerns the target Rap guanine nucleotide exchange factor 3 (Homo sapiens) (UniProt O95398). The experiment can be described thus: Confirmatory qHTS for antagonist of cAMP-regulated guanine nucleotide exchange factor 3 (EPAC1) (AID 1645880).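 Note: plate controls were DMSO only for no effect and full effect of the ATA control for full effect; nearly all actives have a fitted effect of over 55% in size.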 A digest of the protocol:
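Released BODIPY-GDP fluoresces less than Rap1-bound BODIPY-GDP; the signal is followed at 480/540 nm at 5-min intervals over 30 min, after 5 min at room temperature. Reactions contain 100 nM EPAC1, 250 nM RAP1B-BODIPY-GDP and 50 uM GDP; results are normalized to ATA and DMSO.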

For experiment [5], the target named is Rap guanine nucleotide exchange factor 4 (Homo sapiens) (UniProt Q8WZA2). Nature of the experiment: Confirmatory qHTS for agonist of cAMP-regulated guanine nucleotide exchange factor 4 (EPAC2) (AID 1645884).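 Note: nucleotide exchange releases bodipy-GDP from Rap1 and this lowers its fluorescence; % is set by controls: 0 for no effect and ±100 for the full control effect; nearly all actives have a fitted effect of over 65% in size.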
Sequence of Rap guanine nucleotide exchange factor 4 (Homo sapiens) (Q8WZA2 whole entry, looked up): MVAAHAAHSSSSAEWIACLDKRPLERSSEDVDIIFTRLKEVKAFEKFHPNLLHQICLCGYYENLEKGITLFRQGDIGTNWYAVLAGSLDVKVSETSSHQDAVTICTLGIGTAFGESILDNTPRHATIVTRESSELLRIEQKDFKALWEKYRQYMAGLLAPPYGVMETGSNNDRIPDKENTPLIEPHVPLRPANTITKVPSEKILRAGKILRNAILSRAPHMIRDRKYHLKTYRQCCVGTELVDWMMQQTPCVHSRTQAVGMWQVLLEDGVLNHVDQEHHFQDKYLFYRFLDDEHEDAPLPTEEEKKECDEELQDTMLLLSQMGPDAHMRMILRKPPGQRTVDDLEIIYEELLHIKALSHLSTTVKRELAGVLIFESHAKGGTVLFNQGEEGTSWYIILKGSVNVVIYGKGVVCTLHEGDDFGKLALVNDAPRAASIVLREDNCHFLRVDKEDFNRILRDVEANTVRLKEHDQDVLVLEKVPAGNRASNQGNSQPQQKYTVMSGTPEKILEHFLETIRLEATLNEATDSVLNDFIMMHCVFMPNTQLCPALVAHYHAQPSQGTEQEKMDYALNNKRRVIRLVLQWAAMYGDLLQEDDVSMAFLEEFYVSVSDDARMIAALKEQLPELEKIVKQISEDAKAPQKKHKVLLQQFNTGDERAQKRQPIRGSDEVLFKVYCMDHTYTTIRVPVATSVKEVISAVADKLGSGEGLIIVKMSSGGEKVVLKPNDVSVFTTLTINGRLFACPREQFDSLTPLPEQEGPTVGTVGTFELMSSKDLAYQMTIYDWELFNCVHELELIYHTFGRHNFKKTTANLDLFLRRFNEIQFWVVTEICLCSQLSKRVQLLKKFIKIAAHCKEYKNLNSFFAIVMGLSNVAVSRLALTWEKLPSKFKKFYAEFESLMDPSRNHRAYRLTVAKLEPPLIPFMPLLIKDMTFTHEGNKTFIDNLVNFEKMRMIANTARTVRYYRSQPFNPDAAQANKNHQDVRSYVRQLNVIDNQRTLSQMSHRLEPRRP
For experiment [6] the target is unchanged. The experiment can be described thus: Confirmatory qHTS for antagonist of cAMP-regulated guanine nucleotide exchange factor 4 (EPAC2) (AID 1645885). For activity change, negative = inhibition: % is set by controls: 0 for no effect and ±100 for the full control effect. Note: nearly all actives have a fitted effect of over 25% in size. Note: potency is the fitted concentration of half-maximal effect.
For experiment [7], the target named is Rap guanine nucleotide exchange factor 3 (Homo sapiens) (UniProt O95398). Nature of the experiment: Counterscreen qHTS for antagonist of cAMP-regulated guanine nucleotide exchange factor 3 (EPAC1) (AID 1645888). Note: % of control where 0% means no effect. A digest of the protocol: (§1)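 Measured: fluorescence of BODIPY-GDP bound to Rap1B, which falls as exchange proceeds. Conditions include 50 uM competing GDP, 5 and 30 min reads, and a later cAMP challenge for antagonist detection.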
Sequence of Rap guanine nucleotide exchange factor 3 (Homo sapiens) (O95398 whole entry, looked up): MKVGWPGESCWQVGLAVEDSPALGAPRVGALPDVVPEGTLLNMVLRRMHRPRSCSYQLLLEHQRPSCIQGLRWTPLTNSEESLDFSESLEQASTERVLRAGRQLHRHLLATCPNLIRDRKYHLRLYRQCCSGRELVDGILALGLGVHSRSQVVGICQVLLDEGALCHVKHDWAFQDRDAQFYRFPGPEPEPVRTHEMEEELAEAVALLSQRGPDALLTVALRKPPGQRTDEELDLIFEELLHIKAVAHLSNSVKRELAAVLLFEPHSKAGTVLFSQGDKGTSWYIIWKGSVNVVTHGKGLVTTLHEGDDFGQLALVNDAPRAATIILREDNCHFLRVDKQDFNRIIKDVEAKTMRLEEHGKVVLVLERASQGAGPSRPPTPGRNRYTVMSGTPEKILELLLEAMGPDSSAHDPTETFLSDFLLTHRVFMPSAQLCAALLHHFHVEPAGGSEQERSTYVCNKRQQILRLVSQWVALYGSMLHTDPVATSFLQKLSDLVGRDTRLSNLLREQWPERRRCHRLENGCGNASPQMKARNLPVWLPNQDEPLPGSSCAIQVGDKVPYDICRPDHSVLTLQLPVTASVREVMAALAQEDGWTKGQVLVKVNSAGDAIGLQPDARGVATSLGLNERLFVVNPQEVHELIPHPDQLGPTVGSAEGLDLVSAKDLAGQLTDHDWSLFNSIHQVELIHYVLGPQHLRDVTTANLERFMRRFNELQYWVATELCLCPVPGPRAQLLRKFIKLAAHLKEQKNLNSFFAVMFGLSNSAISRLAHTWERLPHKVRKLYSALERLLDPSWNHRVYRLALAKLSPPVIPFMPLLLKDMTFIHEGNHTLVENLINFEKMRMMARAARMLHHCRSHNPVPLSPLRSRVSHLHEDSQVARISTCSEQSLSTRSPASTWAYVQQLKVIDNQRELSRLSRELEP

For experiment [8], the system named is Zika virus NS2B-NS3 protease (linked). The experiment can be described thus: 384 well plate NINDS AMC confirmatory qHTS for Zika virus inhibitors (AID 1347163).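 For activity change, negative = inhibition: linked protease at 5 30 or 60 nM final depending on run; fluorescence of AMC released from Ac-VKTGKR-AMC peptide cleaved by the protease; top concentration of the series differs between compounds; 0% = no-inhibitor control and -100% = no-enzyme control.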 Note: nearly all actives have a fitted effect of over 50% in size. Note: potency is the fitted concentration of half-maximal effect. A digest of the protocol: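 Enzyme (5, 30 or 60 nM final) first met test compounds for ~15 min. The AMC-tagged peptide Ac-VKTGKR-AMC followed at 30 microM. Fluorescence was then recorded at 25 min and scaled against no-enzyme and no-inhibitor wells.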

Experiment [9] concerns Zika virus NS2B-NS3 protease (linked construct). Nature of the experiment: 384 well plate NINDS Rhodamine confirmatory qHTS for Zika virus inhibitors (AID 1347164).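 For activity change, negative = inhibition: top concentration of the series differs between compounds; plate controls were no-inhibitor control for no effect and no-enzyme control for full effect.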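 Note: fluorescence from protease cleavage of Ac-LKRR-rhodamine 110 substrate; nearly all actives have a fitted effect of over 65% in size.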 Note: potency is the fitted concentration of half-maximal effect. A digest of the protocol: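 Linked NS2B-NS3 protease (final 5, 30 or 60 nM) preincubated ~15 minutes with compounds, then 10 microM Ac-LKRR-Rhodamine 110 added. Fluorescence (485/538 nm) read after 25 minutes at room temperature, normalized to no-enzyme and no-inhibitor controls.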

Experiment [10] concerns the target Rap guanine nucleotide exchange factor 3 (Homo sapiens) (UniProt O95398). The experiment can be described thus: Confirmatory qHTS for agonist of cAMP-regulated guanine nucleotide exchange factor 3 (EPAC1) (AID 1645881).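 Note: EPAC1 catalysed release of BODIPY-GDP from Rap1B seen as fluorescence loss; 100% = effect of cAMP agonist control; nearly all actives have a fitted effect of over 75% in size.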
Experiment [11] shares this target. The experiment can be described thus: Counterscreen qHTS for agonist of cAMP-regulated guanine nucleotide exchange factor 3 (EPAC1) (AID 1645889). Note: % of control where 0% means no effect; nearly all actives have a fitted effect of over 40% in size. A digest of the protocol:
as §1

Experiment [12] concerns the target Cytochrome P450 2C9 (Homo sapiens) (UniProt P11712). Nature of the experiment: Cytochrome P450 family 2 subfamily C member 9 (CYP2C9) small molecule antagonists: luciferase biochemical (cell-free) qHTS assay (AID 1645842; active = well fitted curve in the direction sought with a large enough effect in the repeat runs; an effect the other way counts as inactive or inconclusive; note: nearly all actives have a fitted effect of over 55% in size; note: potency is the fitted concentration of half-maximal effect; for activity change, negative = inhibition: series mostly up to about 57 µM; % is set by controls: 0 for no effect and ±100 for the full control effect). A digest of the protocol:
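P450-Glo CYP2C9 system: proluciferin substrate with enzyme in mix containing 0.4% BSA, 10 min at room temperature, then NADPH regeneration solution added and incubated 1 h at 37C. Detection reagent stopped reaction; luminescence read after 20 min as RLU.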

Experiment [13] can be described thus: Vero cells viability qHTS for Zika virus inhibitors (AID 1347167). Note: % is set by controls: 0 for no effect and ±100 for the full control effect. A digest of the protocol:
(§2)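 To flag cytotoxic protease inhibitors, viability is measured by ATP-dependent luminescence (CellTiter Glo) after cells attached overnight receive compound for 24 to 48 hours in DMEM with 4% FBS.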

The nature of experiment [14]: HepG2 cells viability qHTS for Zika virus inhibitors (AID 1347168). Note: % is set by controls: 0 for no effect and ±100 for the full control effect. A digest of the protocol:
as §2

In experiment [15] the target is Cytochrome P450 2D6 (Homo sapiens) (UniProt P10635). Nature of the experiment: Cytochrome P450 family 2 subfamily D member 6 (CYP2D6) small molecule antagonists: luciferase biochemical (cell-free) qHTS assay (AID 1645840; active = well fitted curve in the direction sought with a large enough effect in the repeat runs; an effect the other way counts as inactive or inconclusive; note: potency is the fitted concentration of half-maximal effect; nearly all actives have a fitted effect of over 55% in size). A digest of the protocol: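 P450-Glo CYP2D6 system: proluciferin substrate converted by enzyme to luciferin, read by luminescence proportional to activity. Enzyme-substrate mix with compound 10 min at room temperature, then NADPH regeneration 1 h before detection reagent.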
Sequence of Cytochrome P450 2D6 (Homo sapiens) (P10635 whole entry, looked up): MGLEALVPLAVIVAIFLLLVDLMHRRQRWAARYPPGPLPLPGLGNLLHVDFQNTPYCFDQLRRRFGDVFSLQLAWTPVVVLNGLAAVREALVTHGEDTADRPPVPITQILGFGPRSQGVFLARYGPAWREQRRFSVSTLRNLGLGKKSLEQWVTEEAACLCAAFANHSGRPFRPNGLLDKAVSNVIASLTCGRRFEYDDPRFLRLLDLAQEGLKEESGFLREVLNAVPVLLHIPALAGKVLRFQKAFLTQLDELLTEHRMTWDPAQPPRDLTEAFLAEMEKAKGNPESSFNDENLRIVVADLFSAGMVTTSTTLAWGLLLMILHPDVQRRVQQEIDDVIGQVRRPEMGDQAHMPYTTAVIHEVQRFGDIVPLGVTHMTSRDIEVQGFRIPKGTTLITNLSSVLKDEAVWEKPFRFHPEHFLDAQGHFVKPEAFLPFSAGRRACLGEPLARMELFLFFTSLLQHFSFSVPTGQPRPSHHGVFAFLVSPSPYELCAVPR

Sequence of Furin (Homo sapiens) (P09958 whole entry, looked up): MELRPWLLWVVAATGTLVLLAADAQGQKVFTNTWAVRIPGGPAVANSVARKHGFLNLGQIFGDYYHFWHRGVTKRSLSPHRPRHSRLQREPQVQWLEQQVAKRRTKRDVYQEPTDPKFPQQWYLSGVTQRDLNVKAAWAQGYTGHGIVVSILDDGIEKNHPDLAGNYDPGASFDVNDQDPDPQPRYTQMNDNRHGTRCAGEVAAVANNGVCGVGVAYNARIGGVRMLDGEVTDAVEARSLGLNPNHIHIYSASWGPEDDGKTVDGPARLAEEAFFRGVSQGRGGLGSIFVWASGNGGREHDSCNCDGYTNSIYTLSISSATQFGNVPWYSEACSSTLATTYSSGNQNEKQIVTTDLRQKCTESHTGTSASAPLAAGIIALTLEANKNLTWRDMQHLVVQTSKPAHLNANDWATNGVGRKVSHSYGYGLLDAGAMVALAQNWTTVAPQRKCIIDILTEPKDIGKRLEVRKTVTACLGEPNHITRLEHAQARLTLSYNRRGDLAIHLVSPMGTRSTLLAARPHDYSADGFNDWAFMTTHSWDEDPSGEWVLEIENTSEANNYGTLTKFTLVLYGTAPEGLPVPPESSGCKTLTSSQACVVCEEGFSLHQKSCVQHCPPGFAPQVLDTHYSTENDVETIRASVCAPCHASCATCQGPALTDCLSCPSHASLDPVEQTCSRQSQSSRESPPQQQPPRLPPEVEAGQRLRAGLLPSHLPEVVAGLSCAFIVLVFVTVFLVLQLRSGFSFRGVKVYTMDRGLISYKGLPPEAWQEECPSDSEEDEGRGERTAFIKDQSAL
Sequence of Cytochrome P450 2C9 (Homo sapiens) (P11712 whole entry, looked up): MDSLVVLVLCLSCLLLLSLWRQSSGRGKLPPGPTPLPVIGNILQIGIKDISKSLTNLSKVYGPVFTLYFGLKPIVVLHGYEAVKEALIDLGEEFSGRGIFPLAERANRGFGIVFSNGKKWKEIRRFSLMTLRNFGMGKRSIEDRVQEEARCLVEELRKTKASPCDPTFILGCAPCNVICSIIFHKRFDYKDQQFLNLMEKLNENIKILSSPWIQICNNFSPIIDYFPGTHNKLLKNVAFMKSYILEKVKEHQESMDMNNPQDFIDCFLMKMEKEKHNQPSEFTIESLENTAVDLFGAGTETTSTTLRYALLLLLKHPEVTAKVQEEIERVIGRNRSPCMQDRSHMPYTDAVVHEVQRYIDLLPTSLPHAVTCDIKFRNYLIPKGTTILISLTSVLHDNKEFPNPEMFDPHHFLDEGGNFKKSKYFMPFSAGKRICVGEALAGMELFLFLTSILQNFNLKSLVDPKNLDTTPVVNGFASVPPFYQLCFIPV

For the molecule `COc1ccccc1C(=O)Nc1ccc(C(=O)OCc2cc(=O)n3c4c(sc3n2)CCCC4)cc1`, the Potency with Furin (Homo sapiens) is 7.44 µM (active). For the same molecule, the Potency entry in [1] and in [2] was “inactive” in each case.

As to `Cc1ccc(OCC(=O)Nc2ccc(C(=O)OCc3cc(=O)n4nc(C5CC5)sc4n3)cc2)cc1`, the Potency result (in the experiment with Furin (Homo sapiens); in experiment [2]) was “inactive” each time.

As for `CCCCCCc1cc2cc(-c3nnc(-c4cccc(Cl)c4)o3)c(=O)oc2cc1O`, the Potency entry (in the experiment with Furin (Homo sapiens); in experiment [4]) was “inactive” in each case. The Potency is 3.55 µM (active) in [3] and 7.57 µM (active) in [6]. For the same molecule, the molecule was called inactive in [5] and in [7].

In the case of `CCOC(=O)c1ccc(NC(=O)CSc2nc(-c3ccc(F)cc3)cc(C(F)(F)F)c2C#N)cc1`, the Potency entry (with Furin (Homo sapiens); in experiment [8]; in experiment [9]) was “inactive” throughout.

In the case of `CC(C)c1ccc(NC(=O)c2ccc3oc(=O)c(S(=O)(=O)c4ccc(F)cc4)cc3c2)cc1`, the Potency result (in the experiment with Furin (Homo sapiens); in experiment [1]) was “inactive” throughout. Also, in [3], the Potency is 56.2 µM (active).

As to `COc1cccc(C(=O)Nc2ccc(C(=O)OCc3cc(=O)n4nc(C5CC5)sc4n3)cc2)c1`, the Potency in the experiment with Furin (Homo sapiens) is 41.8 µM (active). The Potency result in experiment [8] and in [9] was “inactive” each time.

On to `CCCCCCc1cc2cc(-c3cn4c(n3)sc3cc(OC)ccc34)c(=O)oc2cc1O`, for which the Potency entry (with Furin (Homo sapiens); in experiment [1]; in experiment [8]; in experiment [2]; in experiment [4]; in [11]) was “inactive” throughout. Further, in experiment [9], the Potency was 35.5 µM (active). In addition, the outcome in experiment [10], in experiment [5] and in [7] was inactive. Further, in [6], the activity change, negative = inhibition was -6.89% [at 12.7 µM].

As to `Fc1cc(C2=Nn3c(COc4ccc(Cl)cc4Cl)nnc3S/C2=C\c2ccc(-c3ccc(Cl)cc3)o2)c(Cl)cc1Cl`, the Potency entry (with Furin (Homo sapiens); in experiment [1]; in experiment [9]; in [2]) was “inactive” throughout. Besides, the Potency in experiment [8] was 158 µM (active).

As for `CCCCc1nn2c(=O)cc(COC(=O)c3ccc(NC(=O)CCc4ccccc4)cc3)nc2s1`, the Potency entry (in the experiment with Furin (Homo sapiens); in [1]; in experiment [2]) was “inactive” each time. Also, the Potency in experiment [9] is 25.1 µM (active).

For `Cc1ccc(-c2nnc(Nc3ccccc3)c3ccccc23)cc1S(=O)(=O)NCc1nc2ccccc2[nH]1`, the Potency in the experiment with Furin (Homo sapiens) is 41.8 µM (active). The Potency entry in experiment [1] and in experiment [12] was “inactive” throughout.

As to `CCC(C)CCCCC(=O)NC(CCNCS(=O)(=O)O)C(=O)NC(C(=O)NC(CCNCS(=O)(=O)O)C(=O)NC1CCNC(=O)C(C(C)O)NC(=O)C(CCNCS(=O)(=O)O)NC(=O)C(CCNCS(=O)(=O)O)NC(=O)C(CC(C)C)NC(=O)C(CC(C)C)NC(=O)C(CCNCS(=O)(=O)O)NC1=O)C(C)O` (configuration not stated) ({Octanoyl(6-Me)}-[ξDab(CH2SO3H)]T[ξDab(CH2SO3H)][Dab][ξDab(CH2SO3H)]LL[ξDab(CH2SO3H)][ξDab(CH2SO3H)]T; lactam 4-C; configuration not given here), the Potency entry (in the experiment with Furin (Homo sapiens); in [2]) was “inactive” each time. In addition, the Potency is 12.6 µM (active) in experiment [3], 25.1 µM (active) in experiment [8] and 3.55 µM (active) in experiment [9].

For the molecule `O=C(O)COc1ccccc1C1Nc2ccccc2-c2nnc(SCc3ccc(Cl)cc3)nc2O1` (configuration not stated), the Potency result (in the experiment with Furin (Homo sapiens); in [1]; in experiment [2]) was “inactive” each time. Moreover, the figures for the Potency in experiment [8] and in experiment [9] were 316 µM (active) and 224 µM (active), respectively.

For the molecule `CCCCOc1ccc(C2C(=O)N(C3CCCCC3)CC(=O)N2C2CCCCC2)cc1` (configuration not stated), the Potency result (with Furin (Homo sapiens); in experiment [13]; in experiment [14]; in [2]) was “inactive” throughout.

On to `Cc1ccc(-c2nnc(Nc3ccc(Br)cc3)c3ccccc23)cc1S(=O)(=O)NCc1nc2ccccc2[nH]1`, for which the results for the Potency (with Furin (Homo sapiens); in [15]; in experiment [12]) were 52.7 µM (active), 3.38 µM (active) and 0.849 µM (active), respectively. Further, the Potency result in experiment [1] and in [9] was “inactive” throughout.
